Measured values as given in PubChem BioAssay (NCATS).
Inconclusive results are not listed. The source made the active and inactive calls. Unless noted, the call rests on the fitted dose curve; in most records, active means well fitted curve in the direction sought with a large enough effect; inconclusive means small, poorly fitted or top-dose-only effect, or another doubt; inactive means no such curve, though single readings can be large; an effect the other way counts as inactive or inconclusive.

Tests used:
[1] = target: Endonuclease 4 (Escherichia coli (strain K12)) (UniProt P0A6C1); experiment: Counterscreen for APE1 Inhibitors: qHTS Validation Assay for Inhibitors of Endonuclease IV (AID 1708); further: on the % scale 0 is the no-effect control and ±100 the full control effect
Outline: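 E. coli EndoIV at 2 nM final, preincubated 15 min at room temperature with compound, then 50 nM TAMRA/BHQ-2 THF abasic-site duplex added. Buffer: 50 mM Tris-HCl pH 7.5, 50 mM NaCl, 2 mM MgCl2, 1 mM DTT, 0.01% Tween-20. Kinetic fluorescence increase, third minus first read.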

[2] = qHTS for differential inhibitors of proliferation of Plasmodium falciparum line 7G8 (AID 1815);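 further: parasite growth measured after three days of incubation; plate controls were vehicle wells for no effect and reference inhibitor wells for full effect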
[3] = qHTS for differential inhibitors of proliferation of Plasmodium falciparum line 3D7 (AID 1876);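 further: parasite growth measured after three days of culture; 0% = vehicle wells and -100% = reference inhibitor wells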
[4] = qHTS for differential inhibitors of proliferation of Plasmodium falciparum line D10 (AID 1877);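 further: parasites grown with compound for 72 h before DNA staining; plate controls were vehicle wells for no effect and reference inhibitor wells for full effect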
[5] = qHTS for differential inhibitors of proliferation of Plasmodium falciparum line Dd2 (AID 1882); settings: Potency: Plasmodium falciparum Dd2 proliferation inhibition;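 further: series mostly up to about 29 µM; plate controls were DMSO vehicle for no effect and 0.29 µM artemisinin for full effect; nearly all actives have a fitted effect of over 65% in size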
Outline: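 Dd2-infected erythrocytes (0.3% parasitemia, 2.5% hematocrit final) incubated with compound 72 h at 37 C, 5% CO2; lysed with saponin/Triton buffer containing SYBR Green I, incubated overnight in the dark, then read by fluorescence (485/535 nm). Normalized to 0.29 uM artemisinin and DMSO.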

[6] = qHTS for differential inhibitors of proliferation of Plasmodium falciparum line HB3 (AID 1886); settings: Potency: Plasmodium falciparum HB3 proliferation inhibition;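 further: parasites grown with compound for 72 h before SYBR Green readout; plate controls were vehicle for no effect and reference inhibitor for full effect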
[7] = qHTS Assay for Modulators of Human Peripheral Myelin Protein 22 (PMP22) Expression/Activity (AID 1967; active means well fitted curve in the direction sought with a large enough effect in the signal ratio; the % refers to the signal ratio;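 further: 0% = untreated cells and 100% end not stated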)
Outline: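 Mouse MSC80 Schwann cells carrying Pmp22 promoter–green click beetle luciferase plus EF-alpha–red luciferase control, dosed 24 h at 37 °C. Dual-filter luminescence, overlap-corrected; %Activity from green/red ratio normalised to untreated cells, concentration-response curves fitted.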

[8] = target: ATP-dependent DNA helicase Q1 (Homo sapiens) (UniProt P46063); experiment: qHTS Validation Assay for Inhibitors of RecQ-Like Dna Helicase 1 (RECQ1) (AID 2353);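 further: plate controls were DMSO vehicle for no effect and enzyme-free control for full effect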
Outline: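 50 nM RECQ1T1 preincubated 15 min with compound in Tris pH 8.0 buffer with MgCl2, DTT, Tween-20 and 2.5 ug/ml poly(dI-dC); started with 200 nM TAMRA/BHQ-2 forked duplex and 2 mM ATP. Unwinding read as fluorescence (525/598 nm), two reads 2 h apart.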

[9] = target: RecQ-like DNA helicase BLM (Homo sapiens) (UniProt P54132); experiment: qHTS Validation Assay for Inhibitors of Bloom's syndrome helicase (BLM) (AID 2364);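 further: plate controls were DMSO vehicle for no effect and enzyme-free control for full effect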
Chain of RecQ-like DNA helicase BLM (Homo sapiens) (P54132 whole entry, looked up): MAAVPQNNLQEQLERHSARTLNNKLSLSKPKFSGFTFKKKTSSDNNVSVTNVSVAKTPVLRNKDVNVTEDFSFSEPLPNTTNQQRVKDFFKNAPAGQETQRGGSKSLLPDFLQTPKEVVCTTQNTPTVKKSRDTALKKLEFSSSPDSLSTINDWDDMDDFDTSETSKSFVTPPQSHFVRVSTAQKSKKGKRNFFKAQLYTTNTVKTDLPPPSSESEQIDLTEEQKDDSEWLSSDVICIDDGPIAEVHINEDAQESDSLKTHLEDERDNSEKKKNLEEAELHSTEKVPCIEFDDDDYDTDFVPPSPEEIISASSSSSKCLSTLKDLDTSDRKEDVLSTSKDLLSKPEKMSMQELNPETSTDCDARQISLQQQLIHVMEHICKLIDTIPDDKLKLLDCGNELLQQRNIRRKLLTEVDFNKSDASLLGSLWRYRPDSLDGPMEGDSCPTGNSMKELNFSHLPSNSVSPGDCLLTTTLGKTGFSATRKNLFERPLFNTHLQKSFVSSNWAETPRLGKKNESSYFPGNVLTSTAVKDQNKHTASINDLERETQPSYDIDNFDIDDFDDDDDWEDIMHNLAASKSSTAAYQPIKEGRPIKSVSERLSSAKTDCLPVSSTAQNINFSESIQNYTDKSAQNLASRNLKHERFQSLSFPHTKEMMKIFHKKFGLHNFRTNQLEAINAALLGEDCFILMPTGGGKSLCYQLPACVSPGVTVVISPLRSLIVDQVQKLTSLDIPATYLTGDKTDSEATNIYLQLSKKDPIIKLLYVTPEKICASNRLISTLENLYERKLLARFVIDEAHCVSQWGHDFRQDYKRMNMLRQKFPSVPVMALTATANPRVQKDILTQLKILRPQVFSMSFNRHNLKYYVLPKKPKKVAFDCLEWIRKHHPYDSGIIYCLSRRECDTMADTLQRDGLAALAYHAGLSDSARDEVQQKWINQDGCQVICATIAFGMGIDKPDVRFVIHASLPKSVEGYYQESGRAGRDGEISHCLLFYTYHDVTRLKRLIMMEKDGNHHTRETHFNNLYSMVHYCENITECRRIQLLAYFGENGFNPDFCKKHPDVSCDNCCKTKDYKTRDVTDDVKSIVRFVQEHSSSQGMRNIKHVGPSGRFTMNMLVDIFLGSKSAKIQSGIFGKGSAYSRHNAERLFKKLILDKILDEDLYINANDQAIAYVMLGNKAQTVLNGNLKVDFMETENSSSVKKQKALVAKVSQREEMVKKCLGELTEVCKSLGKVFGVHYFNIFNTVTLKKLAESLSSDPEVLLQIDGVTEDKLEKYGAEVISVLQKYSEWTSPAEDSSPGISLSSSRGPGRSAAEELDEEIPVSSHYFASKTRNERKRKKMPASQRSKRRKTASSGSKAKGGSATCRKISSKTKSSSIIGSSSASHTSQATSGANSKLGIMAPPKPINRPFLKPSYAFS
Outline: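 50 nM BLM preincubated 15 min at room temperature with compound in pH 8.0 Tris buffer containing 2.5 ug/ml poly(dI-dC); started with 200 nM TAMRA/BHQ-2 forked duplex and 2 mM ATP (final). Unwinding read as TAMRA fluorescence increase, two reads 2 h apart.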

[10] = Quantitative high throughput screen for delayed death inhibitors of the malarial parasite plastid, 96 hour incubation (AID 488745); further: series mostly up to about 29 µM; on the % scale 0 is the no-effect control and ±100 the full control effect; nearly all actives have a fitted effect of over 70% in size
Outline: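 Luciferase-expressing P. falciparum in erythrocytes (2% hematocrit, 0.1% parasitemia) incubated with compound for 96 h at 37 C, 5% CO2, in RPMI 1640 with 0.5% Albumax. Growth inhibition read as decreased luminescence.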

[11] = Quantitative high throughput screen for delayed death inhibitors of the malarial parasite plastid, 48 hour incubation (AID 488752); further: on the % scale 0 is the no-effect control and ±100 the full control effect; nearly all actives have a fitted effect of over 65% in size
Outline: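 Erythrocytes infected with firefly luciferase-expressing P. falciparum (2% hematocrit, 0.1% parasitemia) cultured with compound for 48 h at 37 C, 5% CO2, in RPMI 1640/0.5% Albumax. Growth inhibition read as loss of luminescence.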

[12] = target: M-phase phosphoprotein 8 (Homo sapiens) (UniProt Q99549); experiment: qHTS Validation Assay for Inhibitors for MPP8 Chromodomain Interactions with Methylated Histone Tails (AID 488949); further: top concentration of the series differs between compounds; on the % scale 0 is the no-effect control and ±100 the full control effect; nearly all actives have a fitted effect of over 55% in size
Chain of M-phase phosphoprotein 8 (Homo sapiens) (Q99549 whole entry, looked up): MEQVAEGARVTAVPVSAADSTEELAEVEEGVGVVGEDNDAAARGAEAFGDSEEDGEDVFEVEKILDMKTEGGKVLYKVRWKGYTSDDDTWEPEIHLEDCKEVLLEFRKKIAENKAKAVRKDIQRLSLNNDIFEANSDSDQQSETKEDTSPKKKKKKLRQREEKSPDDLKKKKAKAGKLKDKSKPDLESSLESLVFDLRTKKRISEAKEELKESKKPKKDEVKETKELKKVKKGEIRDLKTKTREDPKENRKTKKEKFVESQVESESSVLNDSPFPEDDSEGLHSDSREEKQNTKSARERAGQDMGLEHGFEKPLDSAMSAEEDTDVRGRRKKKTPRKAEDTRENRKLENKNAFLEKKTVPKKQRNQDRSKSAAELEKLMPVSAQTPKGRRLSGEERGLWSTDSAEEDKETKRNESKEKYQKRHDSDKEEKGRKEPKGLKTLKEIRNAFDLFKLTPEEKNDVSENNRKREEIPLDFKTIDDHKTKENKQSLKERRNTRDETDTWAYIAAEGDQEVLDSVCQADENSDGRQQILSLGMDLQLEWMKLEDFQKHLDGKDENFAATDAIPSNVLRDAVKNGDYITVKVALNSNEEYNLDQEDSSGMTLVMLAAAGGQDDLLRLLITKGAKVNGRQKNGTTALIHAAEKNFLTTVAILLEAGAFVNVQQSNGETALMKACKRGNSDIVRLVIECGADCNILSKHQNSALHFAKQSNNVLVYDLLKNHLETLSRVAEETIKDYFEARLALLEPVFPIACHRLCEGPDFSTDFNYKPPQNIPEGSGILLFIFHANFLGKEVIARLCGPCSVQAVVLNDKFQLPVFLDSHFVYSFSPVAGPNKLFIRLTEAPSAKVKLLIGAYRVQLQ
Outline: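 MPP8 (50 nM) was pre-bound to 50 nM biotinylated H3(1-18)K9me3 peptide in PBS pH 7.4 with 0.01% Tween-20. Compounds were then added for 30 min at room temperature, and complex disruption was read by AlphaScreen with streptavidin donor and nickel-chelate acceptor beads.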

[13] = target: Transient receptor potential cation channel subfamily V member 1 (Homo sapiens) (UniProt Q8NER1); experiment: HTS Assay for Compounds that Act as Enhancers of the Vanilloid Receptor 1 (AID 488979); further: 0% is about no effect
Outline: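 TRPV1 cells loaded with Fluo-8 calcium dye; compound added and Ca2+ signal (ex 480/em 520 nm) followed 3 min, then capsaicin at EC20 added and read 2 more min to detect enhancement.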

[14] = target: Thyrotropin receptor (Homo sapiens) (UniProt P16473); experiment: qHTS Assay for Antagonists of the Thyroid Stimulating Hormone Receptor (AID 488980); further: series mostly up to about 58 µM; 0% is about no effect
Chain of Thyrotropin receptor (Homo sapiens) (P16473 whole entry, looked up): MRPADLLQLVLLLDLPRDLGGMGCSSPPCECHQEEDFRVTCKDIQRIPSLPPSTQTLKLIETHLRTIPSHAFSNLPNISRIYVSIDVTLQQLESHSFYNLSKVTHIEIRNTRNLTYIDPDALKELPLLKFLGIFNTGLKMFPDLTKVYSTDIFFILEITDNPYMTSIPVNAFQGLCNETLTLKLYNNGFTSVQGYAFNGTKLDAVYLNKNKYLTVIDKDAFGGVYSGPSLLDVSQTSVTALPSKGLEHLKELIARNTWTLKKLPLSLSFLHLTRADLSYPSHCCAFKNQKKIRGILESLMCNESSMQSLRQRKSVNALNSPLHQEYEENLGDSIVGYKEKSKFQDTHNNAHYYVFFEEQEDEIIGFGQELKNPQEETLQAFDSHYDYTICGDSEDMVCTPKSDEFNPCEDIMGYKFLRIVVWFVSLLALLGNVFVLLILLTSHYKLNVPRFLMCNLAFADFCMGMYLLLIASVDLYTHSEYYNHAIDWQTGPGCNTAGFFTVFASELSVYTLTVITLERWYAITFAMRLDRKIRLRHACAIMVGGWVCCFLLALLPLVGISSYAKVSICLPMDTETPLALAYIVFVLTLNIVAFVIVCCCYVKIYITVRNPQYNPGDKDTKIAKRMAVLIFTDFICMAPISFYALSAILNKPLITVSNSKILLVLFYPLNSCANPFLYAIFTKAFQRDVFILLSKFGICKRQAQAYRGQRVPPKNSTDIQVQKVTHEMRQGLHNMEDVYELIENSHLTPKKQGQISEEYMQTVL
Outline: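 TSHR-transfected HEK293 cells (2000/well) in HEPES-buffered HBSS with 70 uM RO 20-1724 were stimulated with 4 nM TSH (EC80, final) in the presence of compound. cAMP was measured by HTRF competition after lysis and 30 min at RT.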

[15] = target: Thyrotropin-releasing hormone receptor (Homo sapiens) (UniProt P34981); experiment: qHTS for Small Molecule Agonists and Allosteric Enhancers of Human TRH Receptor: Validation Screen for Agonists (AID 493127;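 active means calcium activation more than 3 SD above the typical response in the agonist read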; further: 0% is about no effect); settings: TRH receptor agonist cell assay; at 2 µM; stronger effect = higher value
Chain of Thyrotropin-releasing hormone receptor (Homo sapiens) (P34981 whole entry, looked up): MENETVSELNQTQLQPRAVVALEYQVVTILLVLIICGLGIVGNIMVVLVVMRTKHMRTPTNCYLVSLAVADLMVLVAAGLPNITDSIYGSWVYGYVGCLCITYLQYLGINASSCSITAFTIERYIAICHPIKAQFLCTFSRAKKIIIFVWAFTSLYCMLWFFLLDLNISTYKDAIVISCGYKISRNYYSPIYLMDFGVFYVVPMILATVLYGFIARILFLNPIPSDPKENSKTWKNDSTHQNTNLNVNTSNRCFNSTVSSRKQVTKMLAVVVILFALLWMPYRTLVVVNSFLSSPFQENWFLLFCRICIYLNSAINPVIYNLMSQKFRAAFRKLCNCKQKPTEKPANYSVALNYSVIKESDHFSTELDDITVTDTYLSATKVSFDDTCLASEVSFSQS
Outline: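 TRHR cells loaded with fluo-8 calcium dye; FDSS kinetic fluorescence (Ex 480/Em 530) read at 1 s/cycle after 23 nL compound addition. Agonist-mode calcium response recorded before the 10 nM TRH (EC20) addition.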

[16] = Validation screen for small molecules that induce DNA re-replication in SW480 colon adenocarcinoma cells (AID 504364); further: 0% is about no effect
Outline: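 SW480 cells (250/well) exposed 48 h at 37 C, 5% CO2, then Hoechst-stained 40 min. Nuclear DNA content imaged by fluorescence scanning (405 nm excitation, 500-530 nm emission); re-replication scored as increased nuclei with elevated intensity.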

[17] = target: DNA dC->dU-editing enzyme APOBEC-3G (Homo sapiens) (UniProt Q9HC16); experiment: qHTS for inhibitors of Vif-A3G interactions: Validation (AID 588379); further: 0% is about no effect
Chain of DNA dC->dU-editing enzyme APOBEC-3G (Homo sapiens) (Q9HC16 whole entry, looked up): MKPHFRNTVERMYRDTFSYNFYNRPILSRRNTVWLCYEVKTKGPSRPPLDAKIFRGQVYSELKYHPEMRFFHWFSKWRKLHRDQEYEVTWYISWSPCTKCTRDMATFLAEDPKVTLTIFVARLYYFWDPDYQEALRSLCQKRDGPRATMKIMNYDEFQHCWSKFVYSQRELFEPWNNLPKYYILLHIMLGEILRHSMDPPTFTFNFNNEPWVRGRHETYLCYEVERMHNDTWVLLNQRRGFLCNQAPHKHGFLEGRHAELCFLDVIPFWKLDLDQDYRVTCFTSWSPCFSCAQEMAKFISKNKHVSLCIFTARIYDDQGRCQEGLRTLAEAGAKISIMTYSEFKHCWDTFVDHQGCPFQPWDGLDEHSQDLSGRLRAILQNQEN
Outline: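 HeLa cells stably expressing Vif and A3G-eYFP, 700 cells/well, incubated overnight at 37 deg C, then exposed to compound overnight at 37 deg C. Inhibition of Vif-mediated degradation read as increased yellow fluorescence (Ex 488/Em 500-530) by laser-scanning cytometry.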

[18] = target: Voltage-gated inwardly rectifying potassium channel KCNH2 (Homo sapiens) (UniProt Q12809); experiment: qHTS Assay for Small Molecule Inhibitors of the Human hERG Channel Activity (AID 588834);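 further: top concentration of the series differs between compounds; on the % scale 0 is the no-effect control and ±100 the full control effect; lower thallium flux fluorescence means stronger hERG block; nearly all actives have a fitted effect of over 50% in size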
Chain of Voltage-gated inwardly rectifying potassium channel KCNH2 (Homo sapiens) (Q12809 whole entry, looked up): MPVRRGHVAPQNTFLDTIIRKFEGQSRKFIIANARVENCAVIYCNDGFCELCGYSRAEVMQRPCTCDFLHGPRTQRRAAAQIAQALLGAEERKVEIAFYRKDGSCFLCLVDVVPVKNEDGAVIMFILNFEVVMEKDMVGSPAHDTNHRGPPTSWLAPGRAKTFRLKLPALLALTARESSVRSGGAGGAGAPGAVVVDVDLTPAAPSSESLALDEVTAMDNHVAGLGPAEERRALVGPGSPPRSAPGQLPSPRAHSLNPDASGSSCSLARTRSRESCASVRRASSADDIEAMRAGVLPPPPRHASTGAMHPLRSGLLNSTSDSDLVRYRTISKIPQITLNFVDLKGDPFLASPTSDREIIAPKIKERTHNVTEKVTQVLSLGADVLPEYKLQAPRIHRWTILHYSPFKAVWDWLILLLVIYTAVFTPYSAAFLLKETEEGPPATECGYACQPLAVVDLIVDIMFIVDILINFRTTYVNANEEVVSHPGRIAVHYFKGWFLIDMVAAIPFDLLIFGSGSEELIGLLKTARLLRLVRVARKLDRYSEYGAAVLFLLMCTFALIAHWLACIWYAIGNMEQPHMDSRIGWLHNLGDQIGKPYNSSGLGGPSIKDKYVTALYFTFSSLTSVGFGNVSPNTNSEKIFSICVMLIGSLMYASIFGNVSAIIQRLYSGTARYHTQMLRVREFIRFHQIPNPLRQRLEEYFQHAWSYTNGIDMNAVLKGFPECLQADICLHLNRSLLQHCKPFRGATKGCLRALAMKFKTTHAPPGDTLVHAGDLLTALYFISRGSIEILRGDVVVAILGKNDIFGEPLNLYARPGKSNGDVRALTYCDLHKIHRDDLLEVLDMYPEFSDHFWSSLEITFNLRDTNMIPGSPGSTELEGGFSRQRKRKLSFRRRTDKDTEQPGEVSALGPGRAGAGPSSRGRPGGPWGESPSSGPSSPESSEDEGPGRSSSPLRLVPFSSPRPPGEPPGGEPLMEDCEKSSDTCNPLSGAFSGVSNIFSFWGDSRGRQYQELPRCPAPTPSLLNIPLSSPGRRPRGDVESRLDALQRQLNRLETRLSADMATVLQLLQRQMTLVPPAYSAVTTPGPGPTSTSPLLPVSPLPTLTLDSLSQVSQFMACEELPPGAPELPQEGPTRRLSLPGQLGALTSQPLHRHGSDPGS
Outline: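 U2OS cells BacMam-transduced with hERG, 2000 cells/well, compound ~10 min at 37 °C before stimulation buffer. FluxOR thallium flux fluorescence read kinetically on FDSS; decrease indicates block; AC50 from Hill fits.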

[19] = tested on: Zika virus NS2B-NS3 protease; experiment: Primary screen GU AMC qHTS for Zika virus inhibitors (AID 1347154);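 further: 0% = no-inhibitor control and -100% = no-enzyme control; nearly all actives have a fitted effect of over 70% in size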
Outline: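 Unlinked Zika NS2B hydrophilic domain–NS3 protease complex at 25 nM in 10 mM Tris-HCl pH 8.0, 0.01% Tween 20, with an AMC peptide substrate. Fluorescence change (340/450 nm) over 15 min at room temperature, normalized to controls, fitted to 4-parameter Hill.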

[20] = Primary qHTS for small molecule stabilizers of the endoplasmic reticulum resident proteome: Secreted ER Calcium Modulated Protein (SERCaMP) assay (AID 1508630); further: on the % scale 0 is the no-effect control and ±100 the full control effect
Outline: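 GLuc-SERCaMP-expressing SH-SY5Y cells, pretreated 16 h with compound, are challenged with thapsigargin to empty ER calcium stores; after 4 h, coelenterazine is added directly to the medium and luminescence is imaged.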

CC(N)=NCc1cccc(CN)c1
inactive: Potency [1] | Potency [2] | Potency [3] | Potency [4] | Potency [5] | Potency [6] | outcome [7] | Potency [8] | Potency [9] | Potency [10] | Potency [11] | Potency [12] | outcome [13] | outcome [14] | activation [15] -0.25% | outcome [16] | Potency [17] | Potency [18] | Potency [19] | Potency [20]
